Screening results deposited in PubChem by National Center for Advancing Translational Sciences (NCATS).
This excerpt belongs to a sample that is enriched for hits.
GPT2 inh – inhibitors of human GPT2 alanine aminotransferase. Q8TD30. Recombinant GPT2, coupled pyruvate oxidase/HRP Amplex Red fluorescence. AID 1671188. Potency, µM (series often up to 57.7 µM), for the others: at the highest dose activity change, negative = inhibition, actives largely listed as inhibitors. hit rate 0.25% among 100,000; active = well fitted inhibition curve with a large enough effect; inconclusive = small, poorly fitted or top-dose-only effect; note: % is set by controls: 0 for no effect and ±100 for the full control effect; nearly all actives have a fitted effect of over 60% in size
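Fluorescence of coupled pyruvate oxidase/HRP/Amplex Red system (50uM Amplex, 30 min, dark) reports pyruvate formed by GPT2. Enzyme reaction: 10ng/uL GPT2, 2mM L-alanine, 250uM a-KG, 30 min room temperature, pH 7.5; 50uM AOA control.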
NPR1 antag – human Npr1 receptor antagonism; HEK293 hNpr1 GloSensor cGMP, ANP-stimulated luminescence; hit rate 1.6% among 76,000; Potency, µM (top dose mostly 46.3 µM), inactives show at the highest dose activity change, negative = inhibition, hits mostly inhibitors; P16066; note: % is set by controls: 0 for no effect and ±100 for the full control effect; nearly all actives have a fitted effect of over 60% in size
Target sequence (P16066 whole entry, looked up): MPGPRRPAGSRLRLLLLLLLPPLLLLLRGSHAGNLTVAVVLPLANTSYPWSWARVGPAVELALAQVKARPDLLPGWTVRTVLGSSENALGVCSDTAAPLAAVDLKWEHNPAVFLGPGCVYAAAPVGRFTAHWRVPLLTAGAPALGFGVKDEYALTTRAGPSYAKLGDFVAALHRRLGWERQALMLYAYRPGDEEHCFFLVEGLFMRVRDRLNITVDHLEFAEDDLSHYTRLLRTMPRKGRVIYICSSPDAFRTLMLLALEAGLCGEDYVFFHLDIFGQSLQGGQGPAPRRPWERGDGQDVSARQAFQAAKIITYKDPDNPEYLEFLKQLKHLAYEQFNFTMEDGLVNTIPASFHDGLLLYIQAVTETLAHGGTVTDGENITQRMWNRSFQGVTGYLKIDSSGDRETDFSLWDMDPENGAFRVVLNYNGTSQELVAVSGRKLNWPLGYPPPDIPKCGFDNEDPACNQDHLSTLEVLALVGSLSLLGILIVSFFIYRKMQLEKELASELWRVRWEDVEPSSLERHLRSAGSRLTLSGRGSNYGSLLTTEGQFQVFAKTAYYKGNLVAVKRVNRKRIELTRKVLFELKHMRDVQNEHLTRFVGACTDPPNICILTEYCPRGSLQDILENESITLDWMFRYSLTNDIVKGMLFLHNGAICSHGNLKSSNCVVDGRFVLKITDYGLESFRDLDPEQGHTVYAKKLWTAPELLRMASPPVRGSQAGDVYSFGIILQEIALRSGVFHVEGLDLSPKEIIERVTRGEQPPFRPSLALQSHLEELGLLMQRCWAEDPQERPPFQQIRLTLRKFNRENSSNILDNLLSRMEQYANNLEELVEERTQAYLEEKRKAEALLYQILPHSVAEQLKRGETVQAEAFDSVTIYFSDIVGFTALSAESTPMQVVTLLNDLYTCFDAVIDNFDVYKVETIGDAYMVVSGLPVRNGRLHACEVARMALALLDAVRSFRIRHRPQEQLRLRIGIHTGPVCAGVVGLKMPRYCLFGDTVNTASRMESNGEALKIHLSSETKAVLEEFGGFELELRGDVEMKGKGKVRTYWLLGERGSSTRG
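HEK293 cells stably expressing human Npr1 and cGMP GloSensor pGS-40F, loaded 2 h with 2% GloSensor reagent, given compound 30 min at room temperature. Luminescence read before and 20 min after 0.1 nM hNppA.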
Npr1 antag conf – confirmation of human Npr1 natriuretic peptide receptor antagonists; shares compounds with NPR1 antag; HEK293 hNpr1 cGMP GloSensor luminescence, ANP-stimulated; Potency, µM (top dose mostly 57.6 µM), for the others: at the highest dose activity change, negative = inhibition, most hits filed as inhibitors; hit rate 76% among 1,400; AID 1347044; note: nearly all actives have a fitted effect of over 70% in size
Npr2 selectivity – hNpr2 antagonism, selectivity versus Npr1; shares compounds with NPR1 antag; HEK293 hNpr2 GloSensor cGMP luminescence, CNP-stimulated; Potency, µM (series often up to 57.6 µM), inactives show at the top dose activity change, negative = inhibition, usual class: inhibitors; hit rate 67% among 1,400; note: nearly all actives have a fitted effect of over 70% in size
FLuc counter – FLuc enzyme inhibition, Npr1 counter-screen; shares compounds with NPR1 antag; purified FLuc enzyme, luminescence, Km substrate; Potency, µM (titrated, usually from 57.6 µM), without a hit: at the top dose activity change, negative = inhibition, usual class: inhibitors; hit rate 0.7% among 1,400; active = well fitted inhibition curve with a large enough effect; inconclusive = small, poorly fitted or top-dose-only effect; note: series mostly up to about 58 µM; 0% is about no effect
GloSensor cGMP – counter-screen for Npr1 antagonists: GloSensor control cell line | shares compounds with NPR1 antag | HEK293 GloSensor cGMP, SNP-stimulated, luminescence | Potency, µM (top dose mostly 57.6 µM), without a hit: top-dose activity change, negative = inhibition, most hits filed as inhibitors | hit rate 69% among 1,400 | AID 1347051; note: % is set by controls: 0 for no effect and ±100 for the full control effect; nearly all actives have a fitted effect of over 70% in size
An asterisk follows results filed as active; [ ] = another dose, or the depositor's remark. Unless noted, calls come from the whole dose curve. Potency is the fitted concentration of half-maximal effect.

For O=C(Nc1cccc(Cl)c1)C1CCN(c2cc(C(F)(F)F)ncn2)CC1 the results were GPT2 inh inactive, NPR1 antag inconclusive, Npr1 antag conf 24µM*, Npr2 selectivity inconclusive, FLuc counter 5% and GloSensor cGMP inconclusive.
`CCc1noc([C@@H]2CC(F)(F)CN2S(=O)(=O)c2cccnc2)n1` gave GPT2 inh inactive and NPR1 antag -2%.
Screening CCN1c2cc(C(=O)Nc3ccc(OC(F)(F)F)cc3)ccc2C(=O)N2CCCCC21 (stereo not drawn) returned GPT2 inh inactive and NPR1 antag -1%.
`Cc1cn2cc(CNC(=O)c3ccc(CN4CCCN(C)CC4)[nH]c3=O)nc2s1` gave GPT2 inh inactive and NPR1 antag -1%.
Screening O=C(c1cccc(Cl)c1)N1CCN(c2cc(-c3ccc(Cl)cc3)[nH]n2)CC1 returned GPT2 inh 0% and NPR1 antag inconclusive.
Screening COc1ccc(C(=O)NC2CCN(c3cc(-c4ccc(F)cc4)[nH]n3)C2)c(C)c1 (stereo not drawn) returned GPT2 inh -25% and NPR1 antag -11%.
Cn1ncc(N2CCC(C(=O)NCC3CCN(Cc4cccc(F)c4)CC3)C2)cc1=O (stereo not drawn) was read as GPT2 inh inactive and NPR1 antag 10%.
For Cc1oc(C2CCN(C(=O)CCc3cc(Cl)no3)CC2)nc1C(=O)N1CCOCC1 the results were GPT2 inh inactive.
Screening O=C1C(OCC2CC2)C2(CCCCC2)N1C1CCN(Cc2cccnc2)CC1 (stereo not drawn) returned GPT2 inh -1% and NPR1 antag 4%.
N#Cc1ccc(NC(=S)N[C@H]2CO[C@H]3[C@@H]2OC[C@H]3OC(=O)Nc2ccccc2)cc1 was read as GPT2 inh -8%[88.5 µM], NPR1 antag 22µM*, Npr1 antag conf 18µM*, Npr2 selectivity 22µM*, FLuc counter -7%[86.2 µM] and GloSensor cGMP 18µM*.
Screening O=C1CCN(S(=O)(=O)c2ccccc2)CCCN(C(=O)CCC2CCCC2)CCN1 returned GPT2 inh inactive and NPR1 antag 5%.
Screening O=C(NCc1cccs1)C1CCCN1c1nc2ncccc2o1 (stereo not drawn) returned GPT2 inh inactive and NPR1 antag -3%[70.6 µM].
`COc1ccc(C(=O)N2CCC(Cc3nc(-c4ccccc4)no3)CC2)cc1F` gave GPT2 inh inactive, NPR1 antag 3.2µM*, Npr1 antag conf 3.1µM*, Npr2 selectivity 3.1µM*, FLuc counter -17% and GloSensor cGMP 3.1µM*.
For O=C(c1ccc(Cl)cc1)N1CCC(n2cc(-c3nc(-c4ccccc4)no3)nn2)CC1 the results were GPT2 inh 4%, NPR1 antag 16µM*, Npr1 antag conf 22µM*, Npr2 selectivity 22µM*, FLuc counter -19% and GloSensor cGMP 22µM*.
For COc1nccc(N2CCC(CC(=O)N(C)CCCc3c(C)nn(C)c3C)CC2)n1 the results were GPT2 inh -7%, NPR1 antag 11µM*, Npr1 antag conf 22µM*, Npr2 selectivity inconclusive, FLuc counter 1% and GloSensor cGMP 19µM*.
For O=C(Nc1ccc(Cl)cc1)c1nc2c(o1)CCN(Cc1ccncc1)CC2 the results were GPT2 inh 0%[88.5 µM], NPR1 antag 1.3µM*, Npr1 antag conf 3.5µM*, Npr2 selectivity 3.5µM*, FLuc counter -22%[86.2 µM] and GloSensor cGMP 3.5µM*.
O=S(=O)(c1ccc(Cl)cc1)N1CCOC[C@H](Oc2ccc(C(F)(F)F)cc2)C1 was read as GPT2 inh 1%, NPR1 antag -24%, Npr1 antag conf inconclusive, Npr2 selectivity inconclusive, FLuc counter 4% and GloSensor cGMP inconclusive.
Screening COCCN1Cc2ccc(NCC(C)C)nc2C(C)(C(=O)Nc2cccc(F)c2)C1 (stereo not drawn) returned GPT2 inh 3%[88.5 µM] and NPR1 antag -12%[70.6 µM].
For NC(=O)c1ccc(I)c([N+](=O)[O-])c1 the results were GPT2 inh 5%.
Cc1nc(N2CCC(NC(=O)Cc3ccccc3Cl)CC2)cc(C(F)(F)F)n1 was read as GPT2 inh 0%, NPR1 antag 10µM*, Npr1 antag conf 19µM*, Npr2 selectivity 17µM*, FLuc counter 2% and GloSensor cGMP 11µM*.
For CC(C)C(=O)N1CCC(COc2ccc3c(cnn3CC[S+](C)(=O)[O-])c2)CC1 the results were GPT2 inh 4%[88.5 µM] and NPR1 antag 4%[70.6 µM].
Screening Cc1oc(C(O)c2ccccc2F)nc1C(=O)Nc1ccc(C(N)=O)cc1 (stereo not drawn) returned GPT2 inh -2%[88.5 µM] and NPR1 antag inconclusive.
`c1ccc(CN2CCC[C@H]2c2nc(-c3ccc(N4CCOCC4)nc3)no2)cc1` gave GPT2 inh -2%[88.5 µM] and NPR1 antag 3%[70.6 µM].
`O=C(c1cc(C2CC2)[nH]n1)N(Cc1ccc2c(c1)OCO2)C1CC1` gave GPT2 inh inactive and NPR1 antag -7%.
Screening O=C(Cn1ccc2ccccc2c1=O)N1CCCOC(Cn2cccn2)C1 (stereo not drawn) returned GPT2 inh inconclusive and NPR1 antag 3%.
For CCCc1ccc(CN2CC[C@@H]3[C@@H](CCC(=O)N3CCc3cnc[nH]3)C2)o1 the results were GPT2 inh 1% and NPR1 antag -21%.
O=C(Nc1ccccc1)O[C@@H]1CO[C@H]2[C@@H]1OC[C@@H]2NC(=O)C1CCC1 was read as GPT2 inh -6%[88.5 µM] and NPR1 antag inconclusive.
`COc1ccccc1C(=O)N1CCC(Cc2nc(-c3ccc(F)cc3)no2)CC1` gave GPT2 inh -3%, NPR1 antag 6.3µM*, Npr1 antag conf 9.7µM*, Npr2 selectivity 12µM*, FLuc counter 0% and GloSensor cGMP 11µM*.
`O=C(Cc1c[nH]c2ncc(-c3ccoc3)cc12)N1CCOCC1` gave GPT2 inh inactive and NPR1 antag -12%[70.6 µM].
Screening CCN1C(=O)C2(CCN(C(C)=O)CC2)c2ccccc21 returned GPT2 inh inactive and NPR1 antag 0%.
COc1ccc(NC(=O)O[C@@H]2CO[C@H]3[C@@H]2OC[C@@H]3NS(=O)(=O)c2ccccc2C#N)cc1 was read as GPT2 inh -9% and NPR1 antag -7%.
`O=C(NC1CCOC2(CCOCC2)C1)c1cn(CCN2CCNCC2)nn1` (stereo not drawn) gave GPT2 inh -20% and NPR1 antag -1%.
COc1cccc(CNC(=O)N2CCC(Oc3ncccc3C(=O)N3CCCCC3)C2)c1 (stereo not drawn) was read as GPT2 inh inactive and NPR1 antag 1%.
